# “And” between values parts separate entries of the source, which are not always exact repeats. Identical values can stand only once. The whole screen tested about 300,000 compounds, of which about 37,000 (12%) were called active. Cut-off read from the data, not from the text of the source: active = max response mostly above about 13% (no sharp cut-off); inactive = mostly below about 14%. The entries come from a sample that favours actives as a whole.
# Test: Cycloheximide Counterscreen for Small Molecule Inhibitors of Shiga Toxin; note: read at 38.3 µM for the half of the compounds with a filed dose; 0% is about no effect
# Conditions: cell reporter, cycloheximide protein synthesis inhibition counterscreen; active compounds read high
row,SMILES,max response
1,Oc1ccc(N2CCN(C(=S)NCc3ccccc3)CC2)cc1,-5.44% (inactive)
2,COc1ccc(CCNS(=O)(=O)c2cccc([N+](=O)[O-])c2)cc1,4.94% (inactive)
3,COc1cc(C(=O)OCC(=O)NC(C)CCc2ccccc2)cc(OC)c1OC (centres undefined),-8.18% (inactive)
4,COc1ccc(/C=N/Nc2cc(N3CCOCC3)nc(C)n2)c(OC)c1,-1.58% (inactive)
5,Cc1ccc(C)c(NC(=O)c2ccc(OC(=O)c3ccco3)cc2)c1,12.4% (inactive)
6,O=C(c1ccc2nc(N3CCOCC3)sc2c1)N1CCN(c2ccc(Cl)cc2)CC1,1.7% (inactive)
7,OC(COc1ccc(F)cc1Cl)CN1CCc2ccccc2C1 (centres undefined),-2.68% (inactive)
8,CC(C)NC(=O)CSc1ccccc1C(=O)NCc1ccc2c(c1)OCO2,3.57% (inactive)
9,CN(Cc1ccccc1)C(=O)c1ccc(NC2=NC3CS(=O)(=O)CC3S2)cc1 (centres undefined),0.883% (inactive)
10,Cc1cc(C)cc(NC(=O)NC2CCN(CC(=O)Nc3cccc(Cl)c3C)CC2)c1,-0.314% (inactive)
11,Cc1cc(C)cc(NC(=O)N(C)Cc2ccccc2)c1,4.9% (inactive)
12,C=CCNC(=O)/C=C/c1ccc(C(C)C)cc1,57.7% (active)
13,COc1ccccc1OCCNC(=O)CCNC(=O)c1ccccc1Cl,5.13% (inactive)
14,O=C(O)CCN=C1CCc2ccccc2N1,-2.89% (inactive)
15,COc1ccc(S(=O)(=O)N(C)CC(=O)Nc2ccc3c(c2)OCCO3)cc1OC,18.2% (active)
16,COC(=O)C1C(=O)c2c([nH]c(C(=O)OCCSC)c2C)CC1C (centres undefined),51.7% (active)
17,COc1cccc(OC)c1C(=O)N1CCN(Cc2cccnc2)CC1,-3.44% (inactive)
18,Cc1ccc(-c2cn3cc([N+](=O)[O-])ccc3n2)cc1,92.8% (active)
19,O=C(CN1CCc2cc3c(cc2C1)OCCCO3)Nc1ccccc1,5.97% (inactive)
20,O=C(NCCCN1CCOCC1)c1ccccc1NS(=O)(=O)c1ccc(Br)cc1,2.08% (inactive)
21,O=C(NCCOCc1ccc(Cl)cc1)c1ncn[nH]1,-5.7% (inactive)
22,O=C(O)CSCC(=O)Nc1cccc(C(F)(F)F)c1,-6.91% (inactive)
23,OC(CNC1CCCC1)COc1ccc(F)cc1 (centres undefined),-1.08% (inactive)
24,COc1cc(/C=N\Nc2ccc([N+](=O)[O-])cn2)ccc1OCC(=O)O,15.7% (inactive)

row,SMILES,max response
1,COc1ccc(-n2nnnc2SCC(=O)c2ccc(OC)c(OC)c2)cc1,-0.506% (inactive)
2,CCn1c(SCC(=O)Nc2nccs2)nnc1-c1ccncc1,-3.78% (inactive)
3,COc1ccccc1CNC(=O)C1CCN(C(=O)[C@@H]2Cc3ccccc3CN2)CC1,2.06% (inactive)
4,COC(=O)c1sccc1NC(=O)c1cc(OC)c(OC)c(OC)c1,1.99% (inactive)
5,Cc1ccc2cc(/C=N/Nc3ccc(C(=O)O)cc3)c(Cl)nc2c1,33.1% (active)
6,Cc1cc([N+](=O)[O-])ccc1NC(=O)c1ccc(NC(=O)C(C)C)cc1,5.74% (inactive)
7,CCC(C)N1C(=S)SC(C)(C)C1N(O)C(=O)NC1CCCCC1 (centres undefined),-3% (inactive)
8,CCc1ccc(OCC(=O)N(Cc2ccccc2)C2CCS(=O)(=O)C2)cc1 (centres undefined),-3.33% (inactive)
9,COC(=O)c1ccc([C@@H](O)[C@H](C)C(=O)CC(=O)OC(C)(C)C)cc1,16.5% (inactive) and 4.37% (inactive)
10,Cc1ccc(S(=O)(=O)N(C)CC(=O)NC2CCCC2)cc1,-2.07% (inactive)
11,COc1cc(C(=S)N2CCOCC2)cc(OC)c1OC(=O)c1cc([N+](=O)[O-])c(C)c([N+](=O)[O-])c1,-3.02% (inactive)
12,NS(=O)(=O)c1ccc(NC(=S)N2CCCC2)cc1,-1.21% (inactive)
13,CN1CCN(Cc2ccc(OC(F)(F)F)cc2)CC1,-2.95% (inactive)
14,COc1ccc(-c2nc(CS(=O)(=O)CC(=O)NCc3cccc(Br)c3)c(C)o2)cc1,6.41% (inactive)
15,Cc1occc1C(=O)NC1CCCN(Cc2ccc(CC(C)C)cc2)C1 (centres undefined),9.49% (inactive)
16,O=C(CNC(=O)c1ccc(Br)o1)Nc1ccccc1,-2.14% (inactive)
17,CC(C)Cn1cnc2c1c(=O)n(CC(=O)NN)c(=O)n2Cc1ccccc1,0.845% (inactive)
18,Cc1cccc(N2C(=O)SC(N(CC(=O)O)c3cccc(C)c3)C2=O)c1 (centres undefined),31.1% (active)
19,COc1ccc(-c2nnc(NC(=O)CS(=O)(=O)c3ccc(Cl)cc3)o2)c(OC)c1,13.7% (inactive)
20,c1ccc(-c2nccc(-c3ccc(-n4cnc5ccccc54)cc3)n2)nc1,-1.84% (inactive)
21,O=C(Nc1cccc(CCc2ccccn2)c1)c1ccc(Cl)cc1,11% (inactive)
22,CC(C)c1ccc(/C=C2\NC(=O)NC2=O)cc1,18.8% (active)
23,Cc1ccc(C2CC(c3cccc(NS(C)(=O)=O)c3)=NN2S(C)(=O)=O)cc1 (centres undefined),45.1% (active)
24,COc1ccccc1N(C)C(=O)c1cc(S(=O)(=O)N2CCc3ccccc32)cn1C,0.704% (inactive)

row,SMILES,max response
1,COc1ccc(C(=O)NC(=S)N2CCCCC2c2cccnc2)cc1OC (centres undefined),1.6% (inactive)
2,COC(=O)c1ccc(NC(=S)NN2CCOCC2)cc1,20.6% (active)
3,CSCC[C@H](NC(=O)N1CCn2c1nc1ccccc12)C(=O)NC1CCCCC1,19.4% (inactive)
4,COc1ccc(C(=O)NCc2nnc(SCC(=O)Nc3cccc(OC)c3)o2)cc1,-4.63% (inactive)
5,Cc1cc(C(=O)OCC(=O)Nc2nccs2)c2ccccc2n1,-4.23% (inactive)
6,COc1cc(OC)cc(C(=O)NCCCn2ccnc2)c1,-2.01% (inactive)
7,CCCc1ccc(OCc2ccc(C(=O)N/N=C/c3cccc([N+](=O)[O-])c3)o2)c(OC)c1,-2.18% (inactive)
8,Nc1nc(SCCOc2ccccc2)n[nH]1,10.5% (inactive)
9,CCCC(C)c1nnc(NC(=O)C2CC(=O)N(c3ccc(OCC)cc3)C2)s1 (centres undefined),-2.49% (inactive)
10,COc1cc2c(cc1OC)C(C(=O)NCc1ccco1)C1c3ccccc3CCN1C2=O (centres undefined),-2.13% (inactive)
11,Cc1ccc(S(=O)(=O)N2CCN=C2SCc2c(F)cccc2Cl)cc1,0.957% (inactive)
12,Cc1nonc1NC(=O)CSc1nc2ccccc2cc1C#N,29.2% (inactive)
13,O=[N+]([O-])c1ccc(N/N=C/c2ccccc2)cc1,34.7% (active)
14,O=S(=O)(Cc1nnnn1-c1ccccc1)c1ccccc1,-0.262% (inactive)
15,O=C(C1=C[C@H](c2coc3ccccc3c2=O)C[C@H](OCc2ccc(CO)cc2)O1)N1CCN(Cc2ccccc2)CC1,1.24% (inactive)
16,OCCC1CN(Cc2cnc(-c3ccccc3)s2)CCN1CCc1ccccc1 (centres undefined),-2.01% (inactive)
17,CC1(C)Cc2ccccc2-c2[nH]c(=S)[nH]c(=O)c21,-1.88% (inactive)
18,COc1cccc(OCc2nnc3n2N=C(c2ccccc2)C(CC(=O)O)S3)c1 (centres undefined),9.69% (inactive)
19,COc1ccc(/C=C2\SC(=S)N(CC(=O)NNC(=O)c3ccncc3)C2=O)cc1,5.86% (inactive)
20,COc1ccc(NC(=O)c2ccc(OC)cc2)cc1,45.1% (active)
21,COC(=O)c1sccc1NS(=O)(=O)c1ccc(F)cc1F,-6.38% (inactive)
22,COc1ccc(O)c(/C=N/N=C/c2cccc([N+](=O)[O-])c2)c1,-1.21% (inactive)
23,O=S(=O)(c1ccc(Cl)cc1)N1CCCN(c2ccc(C(F)(F)F)cn2)CC1,-1.58% (inactive)
24,COCCCNC(=S)NC(=O)c1ccccc1,36.8% (active)

row,SMILES,max response
1,COC(=O)[C@@H]1CCCN1C(=O)c1cc(COc2cccc3cccnc23)on1,-3.11% (inactive)
2,Cc1ccc(-n2nc3c(=O)n(C(C)C(=O)NCc4ccc5c(c4)OCO5)nc(C)c3c2C)cc1 (centres undefined),7.33% (inactive)
3,O=C(NCc1ccco1)C(c1ccncc1)N(C(=O)Cn1nnc2ccccc21)c1ccccc1 (centres undefined),-1.7% (inactive)
4,O=C(CSc1ccc(-c2ccco2)nn1)Nc1cccc(F)c1,26% (active)
5,CCCCN(C)CCNC(=O)C1CCCN(S(=O)(=O)c2cccc3nsnc23)C1 (centres undefined),-7.69% (inactive)
6,O=C(COC(=O)c1ccccc1)Nc1ccccc1Sc1ccccc1,9.64% (inactive)
7,S=c1[nH]ccn1-c1ccc(Cl)cc1,-4.55% (inactive)
8,Cc1cccc(C)c1NC(=O)COC(=O)c1ccccc1O,-0.421% (inactive)
9,C/C(=C\C(=O)c1ccccc1)Nc1cccc(O)c1,29.3% (active)
10,COc1cnc(-c2ccccn2)nc1Oc1ccc(C(C)(C)C)cc1,4.47% (inactive)
11,O=c1oc(-c2ccccc2NS(=O)(=O)c2ccc(Cl)cc2)nc2ccccc12,-0.333% (inactive)
12,O=C(c1cccc(-n2cccc2)c1)N1CCN(S(=O)(=O)c2ccc(F)cc2)CC1,5.03% (inactive)
13,CC(CN1CCCCC1)OC(=O)c1ccccc1Cl (centres undefined),22.1% (active)
14,CC(=O)/C(=N\Nc1ccc(Cl)cc1Cl)Sc1cccc2cccnc12,19.1% (active)
15,O=C(Nc1nnc(CCOCCOCCc2nnc(NC(=O)c3ccco3)s2)s1)c1ccco1,-1.29% (inactive)
16,CC(CC(=O)N1CCN(c2ccccc2)CC1)S(=O)(=O)c1ccc2c(c1)NC(=O)CS2 (centres undefined),1.2% (inactive)
17,CC(=O)N1c2ccc(S(=O)(=O)N3CCCC(C(=O)NCc4ccc(Cl)cc4)C3)cc2CC1C (centres undefined),10.9% (inactive)
18,O=C(Nc1ccc(Cl)cn1)Nc1cccs1,47.7% (active)
19,COc1ccc(/C(N)=N/OC(=O)CCCc2ccccc2)cc1,44.3% (active)
20,O=C(Nc1ccccc1)c1ccccc1NC(=O)C(F)(F)F,11.2% (inactive)
21,CC(NC(=O)c1ccc(N2CCNCC2)c([N+](=O)[O-])c1)C12CC3CC(CC(C3)C1)C2 (centres undefined),-1.62% (inactive)
22,CCOC(=O)c1ccccc1CN1C(=O)c2ccccc2S1(=O)=O,0.941% (inactive)

# Reference: PubChem BioAssay AID2314 (National Center for Advancing Translational Sciences (NCATS), 2010)
